Data published in PubChem BioAssay (NCATS).
Values joined by “and” are separate entries in the source; they are usually repeats but may differ in a detail not shown here. Equal values may be shown once. Records with an inconclusive call do not appear. Active and inactive are the calls of the source. Unless noted, the call rests on the fitted dose curve; in most records, active means well fitted curve in the direction sought with a large enough effect; inconclusive means small, poorly fitted or top-dose-only effect, or another doubt; inactive means no such curve, though single readings can be large; an effect the other way counts as inactive or inconclusive.

Key:
[1] = biological target: Cellular tumor antigen p53 (Homo sapiens) (UniProt P04637); test: Primary qHTS for small molecule compounds that upregulate eGFP-tagged delta133p53alpha (in N-terminal) cells. (AID 2060322); conditions: NCI-H358 eGFP-delta133p53alpha fluorescence, 24 h; activation: hits give high values; further: nearly all actives have a fitted effect of over 75% in size; further: potency means the concentration at half of the fitted maximal effect;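 on activation: cells pre-induced with doxycycline then dosed without doxycycline; series mostly up to about 56 µM; 0% = DMSO vehicle and 100% = reference activator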
How it was run: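 NCI-H358 cells pre-induced 24 h with 10 ng/ml doxycycline for eGFP-delta133p53alpha, plated dox-free and exposed 24 h at 37C to titrated compounds. Fixed, Hoechst-stained; gated GFP peak intensity by laser scanning cytometry, normalized to DMSO (0%) and 57.5 uM 5-azacytidine (100%).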

[2] = biological target: Cellular tumor antigen p53 (Homo sapiens) (UniProt P04637); test: Primary qHTS for small molecule compounds that upregulate eGFP-tagged delta133p53alpha (in C-terminal) cells. (AID 2060324); further: potency means the concentration at half of the fitted maximal effect
How it was run: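 Concentration-response screen: compounds titrated onto pre-induced NCI-H358 D133p53a-eGFP cells, incubated one day, fixed with 3.5% PFA. Per-cell GFP peak intensity was gated, then normalized against intraplate controls.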

[3] = biological target: Aldehyde dehydrogenase, mitochondrial (Homo sapiens) (UniProt P05091); test: qHTS for Inhibitors of the Aldehyde Dehydrogenase Family (ALDH2) Validation screens (AID 2061302; active means well fitted inhibition curve with a large enough effect; title and protocol of this record describe different tests;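 further: plate controls were DMSO vehicle for no effect and maximal DPI positive control response for full effect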)
[4] = biological target: Aldehyde dehydrogenase, mitochondrial (Homo sapiens) (UniProt P05091); test: qHTS for Inhibitors of the Aldehyde Dehydrogenase Family (ALDH2) Primary screen (AID 2061308);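 further: plate controls were vehicle for no effect and reference inhibitor for full effect; nearly all actives have a fitted effect of over 55% in size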
[5] = biological target: Retinaldehyde dehydrogenase 3 (Homo sapiens) (UniProt P47895); test: qHTS for Inhibitors of the Aldehyde Dehydrogenase Family (ALDH1A3) Primary screen (AID 2061315);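 further: plate controls were DMSO vehicle for no effect and reference inhibitor for full effect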
[6] = BET inhibitor-based combinations targeting novel dependencies in MECOM-rearranged (r) AML: OCI-AML3 cell line (AID 2202232); conditions: Potency: OCI-AML3 viability; further: potency means the concentration at half of the fitted maximal effect; nearly all actives have a fitted effect of over 35% in size
How it was run: (§1)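 Here, 11-point titrations of each agent were applied to 500 seeded cells and incubated 48 hr; CellTiter-Glo signal, scaled against DMSO and empty wells, was integrated as AUC, then Z-scored within the individual line.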

[7] = BET inhibitor-based combinations targeting novel dependencies in MECOM-rearranged (r) AML: MV-4-11 cell line (AID 2202233); further: potency means the concentration at half of the fitted maximal effect; nearly all actives have a fitted effect of over 45% in size
How it was run: (§2)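 Normalized to DMSO and empty-well controls, the luminescence data from CellTiter-Glo after 48 hr drug exposure were fitted across 11 concentrations. Reported metrics are area under the dose-response curve and its Z-transformed form.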

[8] = BET inhibitor-based combinations targeting novel dependencies in MECOM-rearranged (r) AML: HNT-34 cell line (AID 2202234); further: potency means the concentration at half of the fitted maximal effect; nearly all actives have a fitted effect of over 35% in size
How it was run: as §2

[9] = BET inhibitor-based combinations targeting novel dependencies in MECOM-rearranged (r) AML: UCSD-AML1 cell line (AID 2202235); further: potency means the concentration at half of the fitted maximal effect; nearly all actives have a fitted effect of over 40% in size
How it was run: as §2

[10] = BET inhibitor-based combinations targeting novel dependencies in MECOM-rearranged (r) AML: AML-191 cell line (AID 2202236; further: potency means the concentration at half of the fitted maximal effect; nearly all actives have a fitted effect of over 35% in size)
How it was run: as §1

[11] = BET inhibitor-based combinations targeting novel dependencies in MECOM-rearranged (r) AML: AML-194 cell line (AID 2202237; further: potency means the concentration at half of the fitted maximal effect; nearly all actives have a fitted effect of over 40% in size)
How it was run: as §1

[12] = biological target: Retinaldehyde dehydrogenase 3 (Homo sapiens) (UniProt P47895); test: qHTS for Inhibitors of the Aldehyde Dehydrogenase Family (ALDH1A3) Validation screen (AID 2061312); further: on the % scale 0 is the no-effect control and ±100 the full control effect; nearly all actives have a fitted effect of over 45% in size

Sequence of Cellular tumor antigen p53 (Homo sapiens) (P04637 whole entry, looked up): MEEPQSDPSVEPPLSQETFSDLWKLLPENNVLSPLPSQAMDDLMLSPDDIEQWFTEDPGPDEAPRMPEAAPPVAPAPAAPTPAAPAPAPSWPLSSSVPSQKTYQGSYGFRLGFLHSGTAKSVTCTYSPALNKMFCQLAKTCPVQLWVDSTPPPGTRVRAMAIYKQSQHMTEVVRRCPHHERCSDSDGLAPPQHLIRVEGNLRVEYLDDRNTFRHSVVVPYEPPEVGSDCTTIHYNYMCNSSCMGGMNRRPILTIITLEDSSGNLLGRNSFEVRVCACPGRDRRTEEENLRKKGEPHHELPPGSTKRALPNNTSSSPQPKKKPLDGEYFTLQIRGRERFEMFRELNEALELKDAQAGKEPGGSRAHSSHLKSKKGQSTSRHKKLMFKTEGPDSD

CCN(CC)CCCC(C)Nc1c2ccc(Cl)cc2nc2ccc(OC)cc12 (stereo not drawn)
inactive: Potency [3] | Potency [4] | Potency [5]
active: Potency [1] 12.3 µM and 11.7 µM | Potency [2] 26.9 µM | Potency [6] 7.42 µM | Potency [7] 2.95 µM | Potency [8] 7.42 µM | Potency [9] 4.68 µM | Potency [10] 7.42 µM | Potency [11] 7.42 µM

N[C@@H](Cn1ccc(=O)c(O)c1)C(=O)O
inactive: activation [1] -3.82% and -8.28% | Potency [2] | Potency [3] | activity change, negative = inhibition [4] 3.38% [at 5.59 µM] | Potency [12] | activity change, negative = inhibition [5] 6.23% [at 5.59 µM]

CCn1nc(C(=O)O)c(=O)c2cc3c(cc21)OCO3
inactive: activation [1] -7.53% and -29.2% | Potency [2] | Potency [3] | Potency [12]

NC(=Nc1ccccc1)NC(=O)c1nc(Cl)c(N)nc1N
inactive: activation [1] -28.9% | Potency [2] | Potency [3] | Potency [12]

CC(C)(C)[C@]1(O)CCN2C[C@H]3c4ccccc4CCc4cccc(c43)[C@@H]2C1
inactive: activation [1] -52.3% and -59.2% | Potency [2] | Potency [3] | Potency [12]

CC(CN(C)C)CN1c2ccccc2CCc2ccccc21 (stereo not drawn)
inactive: activation [1] -10% and -21.6% | Potency [2] | Potency [3] | Potency [12]

O=C(c1ccc(Cl)cc1)N1CCN(c2ccc([N+](=O)[O-])c3ncccc23)CC1
inactive: activation [1] -9.46% | Potency [2] | Potency [3] | Potency [12]

C[C@@H](NCCc1ccc(O)cc1)[C@@H](O)c1ccc(O)cc1
inactive: activation [1] -21.6% | Potency [2] | Potency [3] | Potency [12]

CC1CC2C3CCC4=CC(=O)C=C[C@]4(C)[C@@]3(F)[C@@H](O)C[C@]2(C)[C@@]1(O)C(=O)CO (stereo partly drawn)
inactive: activation [1] -4.86% and -24.4% | Potency [2] | Potency [3] | Potency [12]

CCCCNc1c(C(=O)OCC)c(C)nc2c1cnn2CC
inactive: activation [1] 8.47% and 3.05% | Potency [2] | Potency [3] | Potency [12]

CC(N)(Cc1ccc(O)cc1)C(=O)O (stereo not drawn)
inactive: activation [1] -18.1% | Potency [2] | Potency [3] | Potency [12]

O=c1[nH]c2ccccc2c2ccccc12
inactive: activation [1] 11.2% | Potency [2] | Potency [3] | Potency [12]

COc1cc(N)c(Cl)cc1C(=O)OCCN1CCCCC1
inactive: activation [1] -2.92% | Potency [2] | Potency [3] | Potency [12]

CN(CC[C@@H](Oc1ccc(C(F)(F)F)cc1)c1ccccc1)CC(=O)O
inactive: activation [1] 2.22% | Potency [2] | Potency [3] | Potency [12]

N=C(N)SCCN
inactive: activation [1] -11.7% | Potency [2] | Potency [3] | Potency [12]

CN(C)CCOC(C)(c1ccccc1)c1ccccn1 (stereo not drawn)
inactive: activation [1] -7.21% | Potency [2] | Potency [3] | Potency [12]

N#Cc1cc2nc(O)c(O)nc2cc1[N+](=O)[O-]
inactive: activation [1] -30.1% | Potency [2] | Potency [3] | Potency [12]

CC(=O)O[C@H]1C[C@@H]2CC[C@@H]3[C@H](CC[C@@]4(C)[C@H]3C[C@H]([N+]3(C)CCCCC3)[C@@H]4OC(C)=O)[C@@]2(C)C[C@@H]1[N+]1(C)CCCCC1
inactive: activation [1] -16.6% | Potency [2] | Potency [3] | Potency [12]

O=P(O)(O)C(Cl)(Cl)P(=O)(O)O
inactive: activation [1] -11.2% | Potency [2] | Potency [3] | Potency [12]

CCCn1c(=O)c2[nH]c(C3CCCC3)nc2n(CCC)c1=O
inactive: activation [1] -35.5% | Potency [2] | Potency [3] | Potency [12]

CCCC1O[C@@H]2C[C@H]3[C@@H]4CCC5=CC(=O)C=C[C@]5(C)[C@H]4[C@@H](O)C[C@]3(C)[C@]2(C(=O)CO)O1 (stereo partly drawn)
inactive: activation [1] -22.8% | Potency [2] | Potency [3] | Potency [12]

NC/C=C/C(=O)O
inactive: activation [1] 18.6% and -17.5% | Potency [2] | Potency [3] | Potency [12]

Nc1ncnc2c1ncn2[C@@H]1O[C@H](COP(=O)(O)CP(=O)(O)OP(=O)(O)O)[C@@H](O)[C@H]1O
inactive: activation [1] 7.87% | Potency [2] | Potency [3] | Potency [12]

CN/C(=C\[N+](=O)[O-])NCCSCc1ccc(CN(C)C)o1
inactive: activation [1] 7.34% and -15.3% | Potency [2] | Potency [3] | Potency [12]

CN(C)C(=O)Oc1ccc[n+](C)c1
inactive: activation [1] -10.7% and 11.9% | Potency [2] | Potency [3] | Potency [12]

OC[C@H]1O[C@H](n2cnc3c(N[C@H]4CCC[C@@H]4O)ncnc32)[C@H](O)[C@@H]1O
inactive: activation [1] -36% | Potency [2] | Potency [3] | Potency [12]
